In PMC5540273 (PLoS ONE, 2017):

Assays:
Conditions in all cases: concentration: 1 μM, replicates: in singlicate; n = 1
VRK2 = tested on: VRK2
WEE1 = tested on: WEE1
WEE2 = tested on: WEE2
WNK1 = tested on: WNK1
WNK2 = tested on: WNK2
WNK3 = tested on: WNK3
WNK4 = tested on: WNK4
YANK1 = tested on: T1, YANK1
T1 construct: gene STK32A

YANK2 = tested on: T2, YANK2
T2 construct: gene STK32B

YANK3 = tested on: T3, YANK3
T3 construct: gene STK32C
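Also: KINOMEscan kinase panel screen.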

Row | Compound | %Inh (VRK2) | %Inh (WEE1) | %Inh (WEE2) | %Inh (WNK1) | %Inh (WNK2) | %Inh (WNK3) | %Inh (WNK4) | %Inh (YANK1) | %Inh (YANK2) | %Inh (YANK3)
1 | O=C(Nc1ccccc1)Nc1cccc(Oc2ccc3nccn3n2)c1 | 0% | 0% | 41% | 0% | 0% | 0% | 17% | 0% | 29% | 0%
2 | Fc1cc(Cl)ccc1Nc1ccnc2cc(-c3ccc(CN4CCCCC4)o3)ccc12 [GW560116] | 38% | 0% | 4% | 0% | 0% | 34% | 49% | 0% | 0% | 0%
3 | CS(=O)(=O)c1ccc(-c2c(-c3ncn[nH]3)sc(N3CCOCC3)c2C#N)cc1 | 0% | 0% | 10% | 0% | 11% | 0% | 0% | 27% | 0% | 16%
4 | COc1cccc(-c2cc(-c3c[nH]nc3-c3ccccn3)ccn2)c1 [GW680338] | 24% | 19% | 4% | 0% | 17% | 26% | 25% | 2% | 0% | 0%
5 | COc1cccc(NC(=O)NC2CCN(c3ccnc(Nc4ccc(F)cc4)n3)C2)c1 (stereo not drawn) [GSK1379721] | 0% | 6% | 0% | 5% | 8% | 33% | 2% | 0% | 0% | 0%
6 | Fc1cc(Cl)ccc1Nc1ccnc2cc(I)ccc12 [GW551191] | 0% | 8% | 0% | 3% | 11% | 29% | 16% | 16% | 11% | 20%
7 | Cl.NC(=O)c1cccc(Nc2nccc(Nc3ccc(Oc4cccc(Cl)c4)c(Cl)c3)n2)c1 [GW659008] | 0% | 0% | 12% | 0% | 0% | 15% | 0% | 3% | 2% | 28%
8 | Cl.Oc1ccc(-c2nc(-c3ccccc3)[nH]c2-c2ccncc2)cc1 [SB-428218] | 64% | 64% | 8% | 0% | 0% | 0% | 60% | 8% | 0% | 21%
9 | Cn1ccc2ncnc(Oc3ccc(NC(=O)Nc4ccccc4)cc3)c21 | 0% | 0% | 0% | 0% | 0% | 0% | 1% | 17% | 0% | 0%
10 | CC1=C(C(=O)Nc2cc3cn[nH]c3cc2F)C(c2ccc(C(F)(F)F)cc2)CC(=O)N1 (stereo not drawn) [GSK429286] | 0% | 12% | 20% | 20% | 61% | 3% | 0% | 8% | 0% | 24%
11 | Cc1ccc(C(=O)Nc2ccc(Nc3ccnc4cc(-c5ccccn5)ccc34)cc2O)cc1.Cl [GW440146] | 0% | 39% | 0% | 10% | 8% | 36% | 39% | 0% | 14% | 30%
12 | O=C(O)COc1ncnc2cc(-c3ccc4[nH]ncc4c3)sc12 | 8% | 0% | 6% | 7% | 32% | 1% | 23% | 12% | 4% | 14%
13 | CC(=O)Nc1nc2cnc(Nc3cc(NC(=O)c4cccc(CCC#N)c4)ccc3C)nc2s1 | 0% | 0% | 0% | 0% | 22% | 0% | 11% | 15% | 9% | 34%
14 | COc1ccc(C2=C(Nc3cccc(C(=O)O)c3)C(=O)NC2=O)cc1 [SB-390765] | 0% | 0% | 16% | 49% | 15% | 23% | 24% | 0% | 0% | 0%
15 | COc1cc(Nc2nccc(N3CCC(NC(=O)Nc4cc(C)ccc4C)C3)n2)cc(OC)c1OC (stereo not drawn) [GSK1379762] | 0% | 32% | 9% | 1% | 0% | 8% | 25% | 8% | 0% | 10%
16 | COC(=O)c1c(-c2ccccc2)c2cc(OC)ccc2c(=O)n1Cc1ccccc1 | 0% | 0% | 9% | 0% | 0% | 0% | 0% | 0% | 4% | 0%
17 | CC(C)(C)c1ccc(C(=O)Nc2cn3cc(Cl)ccc3n2)cc1 | 0% | 0% | 0% | 0% | 0% | 0% | 0% | 0% | 0% | 3%
18 | CS(=O)(=O)c1ccc(-c2nc3n(c2-c2ccncc2)CCC3)cc1 [SKF-105942] | 12% | 0% | 10% | 0% | 0% | 0% | 29% | 0% | 0% | 100%

Row | Compound | %Inh (VRK2) | %Inh (WEE1) | %Inh (WEE2) | %Inh (WNK1) | %Inh (WNK2) | %Inh (WNK3) | %Inh (WNK4) | %Inh (YANK1) | %Inh (YANK2) | %Inh (YANK3)
19 | Cc1ccc(NC(=O)Nc2cccc(Cl)c2)cc1-c1ccc(C(=O)Nc2ccncc2)cc1 [GSK1398468] | 0% | 2% | 21% | 7% | 0% | 18% | 24% | 10% | 0% | 0%
20 | CC(C)(C)c1ccc(C(=O)Nc2cn3cc(-c4cccnc4)ccc3n2)cc1 | 0% | 0% | 0% | 0% | 36% | 0% | 26% | 3% | 0% | 20%
21 | CN1C(=O)C(Nc2ccc(Cl)c(C(=O)O)c2)=C(c2ccc(Cl)cc2)C1=O [SB-404290] | 0% | 0% | 21% | 0% | 0% | 5% | 16% | 0% | 0% | 0%
22 | Cc1cc(-c2ccc3c(c2)CC[C@@H](N[C@@H](C)c2ccccc2)C3)cnc1N.Cl [GW412617] | 0% | 18% | 11% | 0% | 0% | 7% | 0% | 2% | 4% | 33%
23 | Cc1cccc(-c2nc(Nc3cccc(C(N)=O)c3)c3ccccc3n2)n1 [GW876019] | 0% | 5% | 9% | 0% | 0% | 0% | 0% | 0% | 0% | 0%
24 | Cc1cccc(-c2nc(C)cc(Nc3ccncc3)n2)n1 [GSK257997] | 0% | 9% | 2% | 6% | 6% | 6% | 0% | 10% | 0% | 5%
25 | O=C(Nc1n[nH]c2nc(-c3nccs3)c(Br)cc12)C1CC1 [SB-742251] | 0% | 16% | 7% | 23% | 2% | 35% | 51% | 6% | 0% | 7%
26 | O=C1NC(=O)C(N2CCc3ccccc32)=C1c1ccccc1Cl [SB-373598] | 0% | 6% | 9% | 0% | 2% | 22% | 75% | 13% | 16% | 20%
27 | Fc1cccc(COc2nnc(-c3ccc4c(c3)CCO4)o2)c1 | 0% | 0% | 19% | 0% | 0% | 0% | 0% | 0% | 0% | 19%
28 | COc1cc2ncn(-c3cc(OCC4CCCO4)c(C(N)=O)s3)c2cc1OC (stereo not drawn) [GSK204607] | 19% | 9% | 3% | 0% | 8% | 12% | 35% | 9% | 0% | 0%
29 | COc1ccc(CNC(=O)NC2CCN(c3ccnc(Nc4cc(OC)c(OC)c(OC)c4)n3)C2)cc1 (stereo not drawn) [GSK1379748] | 14% | 5% | 0% | 7% | 30% | 30% | 52% | 0% | 0% | 0%
30 | COc1cc2nccc(Nc3ccc(NC(=O)c4ccc(C)cc4)c(O)c3)c2cc1OC.Cl [GW440132] | 0% | 2% | 11% | 7% | 14% | 14% | 0% | 11% | 0% | 16%
31 | Cn1ccc2ncnc(Oc3ccc(Nc4nc5ccccc5[nH]4)cc3)c21 | 0% | 0% | 19% | 0% | 0% | 0% | 0% | 0% | 0% | 2%
32 | CN(C)CCN(C)C(=O)c1cc(-c2ccncc2)c(-c2ccc(Cl)c(O)c2)o1.Cl.Cl [SB-710397] | 24% | 0% | 5% | 15% | 0% | 38% | 47% | 49% | 71% | 35%
33 | Cc1cccc(-c2cc(Nc3ccncc3)c3ccccc3n2)n1 [GSK223675] | 0% | 20% | 0% | 4% | 0% | 1% | 0% | 2% | 0% | 0%
34 | COc1ccc2nc(-c3cccc(C)n3)nc(Nc3ccncc3)c2c1 [GSK204919] | 33% | 0% | 2% | 5% | 3% | 8% | 9% | 19% | 2% | 18%
35 | Clc1cc(Cl)cc(Nc2ccnc(Nc3cc(Cl)cc(Cl)c3)n2)c1 [GSK175726] | 6% | 6% | 0% | 0% | 0% | 22% | 32% | 0% | 0% | 14%
36 | O=C(Nc1n[nH]c2nc(-c3nccs3)c(Br)cc12)C1CCCC1 [SB-742609] | 34% | 0% | 1% | 10% | 0% | 19% | 0% | 4% | 0% | 28%
